Most compounds without a hit are left out; they make up all but 3.7% or so of the library.
TGFb SMAD3 inh: qHTS for Inhibitors of TGF-b | HepG2 CAGA-GFP TGF-b/SMAD3 reporter, GFP fluorescence, 18 h; TGF-beta stimulated, 500 pg/mL final | Potency, µM (highest dose often 46.1 µM), without a hit: at the highest dose activity, negative = inhibition, actives largely listed as inhibitors | 1.2% of 410,000 active; further: on the % scale 0 is the no-effect control and ±100 the full control effect; nearly all actives have a fitted effect of over 65% in size
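Inhibition was scored as loss of TGF-beta-induced (500 pg/mL final, 18 hours, 37 degrees C) GFP in HEPG2 cells carrying a CAGA-GFP reporter, in DMEM with 1% FBS. Well GFP was summed per cell; Activity was normalised to unstimulated and stimulated DMSO wells, then concentration-response fitting.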
GLP1R inv ag: qHTS of GLP-1 Receptor Inverse Agonists (Inhibition Mode); HEK293 GLP-1R CRE-luciferase, luminescence, 24 h; GLP-1R form is constitutively active; 1.6% of 410,000 active; Potency, µM (titrated, usually from 38.3 µM), inactives show top-dose activity change, negative = inhibition, most hits filed as inhibitors; further: on the % scale 0 is the no-effect control and ±100 the full control effect; nearly all actives have a fitted effect of over 55% in size
Target sequence (P43220 whole entry, looked up): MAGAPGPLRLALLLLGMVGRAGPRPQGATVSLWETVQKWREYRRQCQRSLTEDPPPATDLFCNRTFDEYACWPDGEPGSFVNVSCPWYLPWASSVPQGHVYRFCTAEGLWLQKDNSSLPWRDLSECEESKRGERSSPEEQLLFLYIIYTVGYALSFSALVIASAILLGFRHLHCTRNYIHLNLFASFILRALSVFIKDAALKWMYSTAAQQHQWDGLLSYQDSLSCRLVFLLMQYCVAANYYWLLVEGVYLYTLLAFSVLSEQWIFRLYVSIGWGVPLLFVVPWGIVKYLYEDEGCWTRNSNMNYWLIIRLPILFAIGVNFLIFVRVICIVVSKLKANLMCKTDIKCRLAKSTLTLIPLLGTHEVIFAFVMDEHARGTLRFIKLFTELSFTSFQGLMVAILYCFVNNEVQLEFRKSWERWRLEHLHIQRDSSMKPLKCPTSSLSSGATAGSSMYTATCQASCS
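Luminescence readout: a drop in cAMP-driven luciferase signal flags inverse agonism at a constitutively active GLP-1R stably expressed in HEK293. Compound exposure lasted 24 hr at 37 deg C, 5% CO2.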
HepG2 tox-1: qHTS for Inhibitors of TGF-b: Cytotox Counterscreen; 0.76% of 410,000 active; Potency, µM (series often up to 46.1 µM), inactives show at the top dose activity change, negative = cytotoxicity, usual class: cytotoxic; HepG2 CAGA-GFP viability, ATP luminescence, 18 h
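HepG2 CAGA-GFP cells (1000/well, DMEM with 1% FBS) received compound, then TGF-beta at 500 pg/mL final, and were incubated 18 hours at 37 degrees C. Viability was read by CellTiter-Glo luminescence. Media-only wells were set as complete cell-killing and DMSO as no toxicity.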
S2 tox: Viability Counterscreen for Primary qHTS for Inhibitors of ATXN expression; S2 cells (HEK-293 line with an ATXN2-luciferase reporter) viability, CellTiter-Fluor protease fluorescence, 24 h; Potency, µM (titrated, usually from 56.7 µM), usual class: cytotoxic; 0.49% of 400,000 active; AID 651635, 2014; further: nearly all actives have a fitted effect of over 40% in size
ATXN2 expr inh: Primary qHTS for Inhibitors of ATXN expression | Potency, µM (titrated, usually from 57 µM), for the others: at the highest dose activity change, negative = inhibition, actives largely listed as inhibitors | HEK-293 ATXN2-luciferase reporter, luminescence, 24 h | 0.72% of 360,000 active; further: on the % scale 0 is the no-effect control and ±100 the full control effect; nearly all actives have a fitted effect of over 55% in size
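ATXN2-luciferase reporter cells (luciferase flanked by upstream and downstream ATXN2 gene portions) were treated 24 h at 37 °C with compounds at up to 57 uM. SteadyGlo luminescence gave expression; GF-AFC fluorescence gave viability.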
GLP-1R agonist: qHTS of GLP-1 Receptor Agonists; Potency, µM (titrated, usually from 45.6 µM), for the others: at the top dose activation, hits mostly activators; Glucagon-like peptide 1 receptor (Homo sapiens), P43220; AID 624172, 2012; 0.007% of 380,000 active; HEK293 GLP-1R CRE-luciferase, luminescence, 4-6 h; cells express a hypersensitive GLP-1R form; further: % of control where 0% means no effect
TGFb confirm: qHTS for Inhibitors of TGF-b: Confirmation of Cherry Picks; shares compounds with TGFb SMAD3 inh; HepG2 CAGA-GFP TGF-b reporter, GFP fluorescence, 18 h; cells stimulated with TGF-beta, 500 pg/mL; Potency, µM (titrated, usually from 46.1 µM), inactives show at the highest dose activity, negative = inhibition, hits mostly inhibitors; 63% of 1,600 active; further: on the % scale 0 is the no-effect control and ±100 the full control effect; nearly all actives have a fitted effect of over 65% in size
HepG2 tox-2: qHTS for Inhibitors of TGF-b: Cytotox Counterscreen for Cherry Picks. 27% of 1,600 active. Potency, µM (doses to about 46.1 µM), without a hit: top-dose activity, negative = cytotoxicity, actives largely listed as inhibitors. HepG2 CAGA-GFP viability, ATP luminescence, 18 h; cells stimulated with TGF-beta, 500 pg/mL. shares compounds with TGFb SMAD3 inh. AID 720535, 2013; further: on the % scale 0 is the no-effect control and ±100 the full control effect; nearly all actives have a fitted effect of over 70% in size
CCL64 TGFb inh: qHTS for Inhibitors of TGF-b: CCL64 Cells Orthogonal Assay for Cherry Picks; 41% of 1,600 active; shares compounds with TGFb SMAD3 inh; CCL64 CAGA-GFP reporter, TGF-b stimulated, GFP fluorescence, 18 h; Potency, µM (titrated, usually from 46.1 µM), inactives show top-dose activity, negative = inhibition, actives largely listed as inhibitors; further: nearly all actives have a fitted effect of over 65% in size
COP TGFb inh: qHTS for Inhibitors of TGF-b: Hit Validation in HepG2 Cells using COP promoter | shares compounds with TGFb SMAD3 inh | HepG2 COP-GFP TGF-b reporter, GFP fluorescence, 18 h; cells stimulated by added recombinant TGF-beta | Potency, µM (top dose mostly 46.1 µM), for inactives: at the highest dose activity, negative = inhibition, most hits filed as inhibitors | 3% of 1,600 active | AID 720537, 2013; further: nearly all actives have a fitted effect of over 70% in size
* marks the source's active call; other numbers are inactive results. The call rests on the fitted dose curve; in most records, active means well fitted curve in the direction sought with a large enough effect; inconclusive means small, poorly fitted or top-dose-only effect, or another doubt; inactive means no such curve, though single readings can be large; an effect the other way counts as inactive or inconclusive. Potency means the concentration at half of the fitted maximal effect.

Results for Cc1cc(C)nc(/N=C(\N)Nc2ccc(OCc3ccccc3)cc2)n1 ?
TGFb SMAD3 inh: 0.25µM*; GLP1R inv ag: inconclusive; HepG2 tox-1: -24%; S2 tox: inconclusive; ATXN2 expr inh: inconclusive; GLP-1R agonist: 6%; TGFb confirm: 0.18µM*; HepG2 tox-2: inconclusive; CCL64 TGFb inh: 18µM*; COP TGFb inh: 99%

Results for CCCn1c(CCC(=O)Nc2cc(OC)cc(OC)c2)nc2cccnc21 ?
TGFb SMAD3 inh: 32%; GLP1R inv ag: 11%; HepG2 tox-1: -5%; S2 tox: inactive; ATXN2 expr inh: -9%

What do the screens show for `COc1ccccc1N1CCN(C(=O)c2cnn(-c3cccc(Cl)c3)c2C2CCN(C(=O)OC(C)(C)C)CC2)CC1`?
TGFb SMAD3 inh: inconclusive; GLP1R inv ag: inconclusive; HepG2 tox-1: -18%

Results for CC(C)CCNC(=O)Cn1c(SCc2cccc(F)c2)nc2ccncc21 ?
TGFb SMAD3 inh: -2%; HepG2 tox-1: -7%

How did COCCNc1nc(N)c([N+](=O)[O-])c(NC2CCCCC2)n1 do in these assays?
TGFb SMAD3 inh: 0%; GLP1R inv ag: 35%; HepG2 tox-1: -7%; S2 tox: inactive; ATXN2 expr inh: -20%; GLP-1R agonist: inconclusive

Results for Cc1cc(C)c(OCC(=O)Nc2nc(-c3ccccn3)cs2)c(C)c1 ?
TGFb SMAD3 inh: 10µM*; GLP1R inv ag: inconclusive; HepG2 tox-1: -35%; S2 tox: inconclusive; ATXN2 expr inh: inconclusive; GLP-1R agonist: -2%; TGFb confirm: inconclusive; HepG2 tox-2: -29%; CCL64 TGFb inh: inconclusive; COP TGFb inh: 31%

Results for CCOC(=O)Cc1nnc(NC(=O)Nc2ccccc2)s1 ?
TGFb SMAD3 inh: 5%; GLP1R inv ag: -22%; HepG2 tox-1: 3%; S2 tox: inactive; ATXN2 expr inh: 2%; GLP-1R agonist: -1%

Results for COc1ccc2c(C)nc(Nc3nc(-c4ccccc4)cc(=O)[nH]3)nc2c1 ?
TGFb SMAD3 inh: 4µM*; GLP1R inv ag: 0%; HepG2 tox-1: -59%; S2 tox: inconclusive; ATXN2 expr inh: -44%; GLP-1R agonist: -1%; TGFb confirm: 2.3µM*; HepG2 tox-2: 5.8µM*; CCL64 TGFb inh: inconclusive; COP TGFb inh: 16%

What do the screens show for `COc1cc(OC)c(NC(=O)C(C)n2nc(-c3ccc(C)cc3)c3c(c2=O)CCCC3)cc1Cl` (stereo not drawn)?
TGFb SMAD3 inh: inconclusive; GLP1R inv ag: inconclusive; HepG2 tox-1: -22%; S2 tox: inconclusive; ATXN2 expr inh: -36%

How did CN(C)c1ccc(/C=C/c2ccnc3ccc(I)cc23)cc1 do in these assays?
TGFb SMAD3 inh: 8%; HepG2 tox-1: -15%

How did COc1ccc(Cl)cc1NC(=O)CN1c2ccccc2CC1C (stereo not drawn) do in these assays?
TGFb SMAD3 inh: inconclusive; GLP1R inv ag: inconclusive; HepG2 tox-1: -40%; S2 tox: inactive; ATXN2 expr inh: -18%; GLP-1R agonist: 19%; TGFb confirm: inconclusive; HepG2 tox-2: -21%; CCL64 TGFb inh: inconclusive; COP TGFb inh: 28%

How did Cc1cc(Nc2ccccc2F)n2nc(-c3ccccc3)nc2n1 do in these assays?
TGFb SMAD3 inh: inconclusive; GLP1R inv ag: 1%; HepG2 tox-1: -8%; S2 tox: inactive; ATXN2 expr inh: 14%

Results for CCN1CCN(c2ccc(S(=O)(=O)N3CCCCC3)cc2NC(=O)c2ccc([N+](=O)[O-])o2)CC1 ?
TGFb SMAD3 inh: 7.9µM*; GLP1R inv ag: 13%; HepG2 tox-1: -106%; ATXN2 expr inh: inconclusive; GLP-1R agonist: -7%; TGFb confirm: 10µM*; HepG2 tox-2: 21µM*; CCL64 TGFb inh: 16µM*; COP TGFb inh: inconclusive

Results for CCc1nnc(NC(=O)[C@@H]2CCCN2C(=O)c2cccs2)s1 ?
TGFb SMAD3 inh: -15%; HepG2 tox-1: -9%

Results for C[C@H](CO)N1C[C@H](C)[C@@H](CN(C)C(=O)Nc2ccc(C(F)(F)F)cc2)Oc2ccc(NS(=O)(=O)c3ccccc3)cc2C1=O ?
TGFb SMAD3 inh: 6.3µM*; GLP1R inv ag: inconclusive; HepG2 tox-1: -16%; S2 tox: inconclusive; ATXN2 expr inh: 0%; GLP-1R agonist: -1%; TGFb confirm: inconclusive; HepG2 tox-2: 1%; CCL64 TGFb inh: inconclusive; COP TGFb inh: 1%

How did Cc1ccc(Nc2nc(N)c3ccccc3n2)cc1Cl do in these assays?
TGFb SMAD3 inh: inconclusive; GLP1R inv ag: inconclusive; HepG2 tox-1: -78%; S2 tox: inconclusive; GLP-1R agonist: -3%

How did CCCCC(=O)Oc1ccccc1C1SCc2cc(C)c(C)cc2CS1 do in these assays?
TGFb SMAD3 inh: 0%; GLP1R inv ag: -33%; HepG2 tox-1: -8%; S2 tox: inactive; ATXN2 expr inh: 3%; GLP-1R agonist: -4%

Screens from PubChem BioAssay.
